# About 79,000 compounds went through this panel and 15% of them were active in at least one assay; those are over-represented in the sample as a whole. Unmarked numbers belong to inactive results. The source made the active and inactive calls. Cut-off read from the data, not from the text of the source: active = growth inhibition above about 70%; inactive = the rest.
# Columns and labels:
# [1] = NCI Yeast Anticancer Drug Screen. Data for the rad52 strain (AID 147);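 note: 0% = growth of vehicle-treated control cultures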; conditions: S. cerevisiae rad52 mutant growth inhibition, stronger effect = higher value
# Method in brief: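 Compounds are applied to a genetically defined yeast strain lacking normal DNA damage repair, and inhibition of growth is expressed relative to cultures given vehicle only.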
# [2] = NCI Yeast Anticancer Drug Screen. Data for the wt1 strain (AID 149);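 note: 0% = growth of vehicle-treated wt1 cultures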; conditions: S. cerevisiae wt1 strain (SPY 50644) growth inhibition, stronger effect = higher value
# Method in brief: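 Readout: yeast growth inhibition, normalised to vehicle controls, in the wt1 strain exposed to test compounds.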
# [3] = NCI Yeast Anticancer Drug Screen. Data for the rad50EPP+ strain (AID 151);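 note: 0% = growth of vehicle-treated control cultures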; conditions: S. cerevisiae rad50 mutant strain, stronger effect = higher value
# Method in brief: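 Compounds were applied to the rad50EPP+ yeast strain, which bears a defined DNA repair alteration, and growth inhibition was determined relative to vehicle-treated cultures.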
# [4] = NCI Yeast Anticancer Drug Screen. Data for the mgt1 strain (AID 153); conditions: S. cerevisiae mgt1 mutant growth inhibition, stronger effect = higher value
# Method in brief: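 Strain: mgt1 yeast, one of a set carrying defined DNA damage repair or cell cycle control alterations. Compound-treated growth compared with vehicle.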
# [5] = NCI Yeast Anticancer Drug Screen. Data for the rad50 strain (AID 155);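 note: 0% = growth of vehicle-only cultures of the same strain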; conditions: S. cerevisiae rad50 strain growth inhibition, stronger effect = higher value
# Method in brief: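 Compounds were tested on a yeast strain with an engineered DNA damage repair alteration; the reported value is growth inhibition normalised to vehicle treatment.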
# [6] = NCI Yeast Anticancer Drug Screen. Data for the mec2-1 strain (AID 157); conditions: S. cerevisiae mec2-1 strain, stronger effect = higher value
# Method in brief: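 Strain: mec2-1 (DNA repair/cell cycle alteration). Compound exposure, then growth measured; inhibition expressed relative to vehicle.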
# [7] = NCI Yeast Anticancer Drug Screen. Data for the rad14 strain (AID 159);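 note: 0% = growth of vehicle-treated control cultures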; conditions: S. cerevisiae rad14 strain growth inhibition, stronger effect = higher value
# Method in brief: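 Compound-treated yeast with a defined DNA-repair lesion; growth inhibition normalised to vehicle-treated cultures.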
# [8] = NCI Yeast Anticancer Drug Screen. Data for the sgs1 mgt1 strain (AID 161);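 note: 0% = growth of cultures given vehicle only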; conditions: S. cerevisiae sgs1 mgt1 strain, stronger effect = higher value
# Method in brief: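 Mutant yeast exposed to compound; growth scored against vehicle-only wells.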
# [9] = NCI Yeast Anticancer Drug Screen. Data for the CLN2oe strain (AID 163);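 note: 0% = growth of vehicle-only control cultures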; conditions: S. cerevisiae CLN2oe strain, stronger effect = higher value
# Method in brief: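 Growth of a genetically modified yeast strain is measured after compound exposure and compared with cultures given vehicle alone.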
# [10] = NCI Yeast Anticancer Drug Screen. Data for the cln2 rad14 strain (AID 165);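 note: 0% = growth equal to vehicle treated cultures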; conditions: S. cerevisiae cln2 rad14 strain, stronger effect = higher value
# Method in brief: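 Compounds are applied to the cln2 rad14 yeast strain, and growth is then compared with that of vehicle-treated cultures to give inhibition.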
# [11] = NCI Yeast Anticancer Drug Screen. Data for the bub3 strain (AID 167); conditions: S. cerevisiae bub3 mutant strain, stronger effect = higher value
# Method in brief: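 Growth of a checkpoint-deficient yeast mutant is measured after compound exposure. Values represent inhibition relative to vehicle.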
# [12] = NCI Yeast Anticancer Drug Screen. Data for the wt2 strain (AID 169);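 note: 0% = growth of vehicle-treated yeast cultures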; conditions: S. cerevisiae wt2 strain growth inhibition, stronger effect = higher value
# Method in brief: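 This strain belongs to a panel of yeast strains with defined genetic alterations in DNA damage repair or cell cycle control. Compounds are applied, and growth inhibition is measured against vehicle-treated cultures.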
# [13] = NCI Yeast Anticancer Drug Screen. Data for the mlh1 strain (AID 171);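 note: 0% = growth of vehicle-treated control cultures of the same strain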; conditions: S. cerevisiae mlh1 strain growth inhibition, stronger effect = higher value
# Method in brief: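 Growth of the mutant yeast strain after compound exposure, expressed as inhibition relative to vehicle-only controls.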
# [14] = NCI Yeast Anticancer Drug Screen. Data for the sgs1 strain (AID 173);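 note: 0% = growth of vehicle-only control cultures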; conditions: S. cerevisiae sgs1 mutant, stronger effect = higher value
# Method in brief: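 Growth of a yeast strain bearing a defined genetic alteration is measured after compound treatment. Inhibition is expressed relative to vehicle-only controls.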
# [15] = NCI Yeast Anticancer Drug Screen. Data for the mlh1 rad18 strain (AID 175); conditions: S. cerevisiae mlh1 rad18 strain growth inhibition, stronger effect = higher value
# Method in brief: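 Read-out is yeast growth inhibition, calculated against vehicle-only controls. The compound was applied to a strain engineered with DNA damage repair alterations.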
# [16] = NCI Yeast Anticancer Drug Screen. Data for the rad18 strain (AID 177); conditions: S. cerevisiae rad18 mutant growth inhibition, stronger effect = higher value
# Method in brief: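 Growth of the mutant yeast strain after compound exposure, normalised to vehicle-only cultures.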
# [17] = at 5.0 µM (retest, dose inferred, filed as 0.5)
# [18] = at 50.0 µM (retest, dose inferred, filed as 5.0)
structure (smiles),measurement,setting,value
C=C1N(C)c2ccc(Cl)cc2C1(C)C,growth inhibition,[1]; at 1.2 µM,-26%
same,growth inhibition,[1]; at 3.7 µM,-25%
same,growth inhibition,[1]; at 11.0 µM,-38%
same,growth inhibition,[1]; at 33.0 µM,-7%
same,growth inhibition,[1]; at 100.0 µM,94% (active)
same,growth inhibition,[2]; at 1.2 µM,-37%
same,growth inhibition,[2]; at 3.7 µM,-28%
same,growth inhibition,[2]; at 11.0 µM,-30%
same,growth inhibition,[2]; at 33.0 µM,-21%
same,growth inhibition,[2]; at 100.0 µM,92% (active)
same,growth inhibition,[3]; at 1.2 µM,-5%
same,growth inhibition,[3]; at 3.7 µM,-7%
same,growth inhibition,[3]; at 11.0 µM,-23%
same,growth inhibition,[3]; at 33.0 µM,-18%
same,growth inhibition,[3]; at 100.0 µM,-6%
same,growth inhibition,[4]; at 1.2 µM,-23%
same,growth inhibition,[4]; at 3.7 µM,0%
same,growth inhibition,[4]; at 11.0 µM,0%
same,growth inhibition,[4]; at 33.0 µM,29%
same,growth inhibition,[4]; at 100.0 µM,97% (active)
same,growth inhibition,[5]; at 1.2 µM,4%
same,growth inhibition,[5]; at 3.7 µM,-22%
same,growth inhibition,[5]; [17],68%
same,growth inhibition,[5]; at 11.0 µM,-26%
same,growth inhibition,[5]; at 33.0 µM,20%
same,growth inhibition,[5]; [18],99% (active)
same,growth inhibition,[5]; at 50.0 µM,88.9% (active)
same,growth inhibition,[5]; at 100.0 µM,94% (active)
same,growth inhibition,[6]; at 1.2 µM,-3%
same,growth inhibition,[6]; at 3.7 µM,4%
same,growth inhibition,[6]; [17],77% (active)
same,growth inhibition,[6]; at 11.0 µM,-8%
same,growth inhibition,[6]; at 33.0 µM,19%
same,growth inhibition,[6]; [18],100% (active)
same,growth inhibition,[6]; at 50.0 µM,90.1% (active)
same,growth inhibition,[6]; at 100.0 µM,96% (active)
same,growth inhibition,[7]; at 1.2 µM,-33%
same,growth inhibition,[7]; at 3.7 µM,-37%
same,growth inhibition,[7]; at 11.0 µM,-23%
same,growth inhibition,[7]; at 33.0 µM,12%
same,growth inhibition,[7]; at 100.0 µM,95% (active)
same,growth inhibition,[8]; [17],-6%
same,growth inhibition,[8]; [18],88% (active)
same,growth inhibition,[9]; at 1.2 µM,-16%
same,growth inhibition,[9]; at 3.7 µM,-31%
same,growth inhibition,[9]; at 11.0 µM,-22%
same,growth inhibition,[9]; at 33.0 µM,4%
same,growth inhibition,[9]; at 100.0 µM,96% (active)
same,growth inhibition,[10]; [17],64%
same,growth inhibition,[10]; [18],86% (active)
same,growth inhibition,[11]; at 1.2 µM,18%
same,growth inhibition,[11]; at 3.7 µM,28%
same,growth inhibition,[11]; [17],-1%
same,growth inhibition,[11]; at 11.0 µM,5%
same,growth inhibition,[11]; at 33.0 µM,28%
same,growth inhibition,[11]; [18],93% (active)
same,growth inhibition,[11]; at 100.0 µM,97% (active)
same,growth inhibition,[12]; at 1.2 µM,-30%
same,growth inhibition,[12]; at 3.7 µM,-30%
same,growth inhibition,[12]; at 11.0 µM,-28%
same,growth inhibition,[12]; at 33.0 µM,-23%
same,growth inhibition,[12]; at 100.0 µM,94% (active)
same,growth inhibition,[13]; at 1.2 µM,-45%
same,growth inhibition,[13]; at 3.7 µM,-43%
same,growth inhibition,[13]; at 11.0 µM,-30%
same,growth inhibition,[13]; at 33.0 µM,3%
same,growth inhibition,[13]; at 100.0 µM,94% (active)
same,growth inhibition,[14]; at 1.2 µM,-24%
same,growth inhibition,[14]; at 3.7 µM,-46%
same,growth inhibition,[14]; at 11.0 µM,-47%
same,growth inhibition,[14]; at 33.0 µM,1%
same,growth inhibition,[14]; at 100.0 µM,92% (active)
same,growth inhibition,[15]; [17],57%
same,growth inhibition,[15]; [18],100% (active)
same,growth inhibition,[15]; at 50.0 µM,88.9% (active)
same,growth inhibition,[16]; at 1.2 µM,-2%
same,growth inhibition,[16]; at 3.7 µM,-18%
same,growth inhibition,[16]; at 11.0 µM,-26%
same,growth inhibition,[16]; at 33.0 µM,15%
same,growth inhibition,[16]; at 100.0 µM,94% (active)
Cc1cc(N=C2C=CC(=[N+](C)C)C=C2)c(N)cc1N,growth inhibition,[1]; at 1.2 µM,-7%
same,growth inhibition,[1]; at 3.7 µM,-9%
same,growth inhibition,[1]; at 11.0 µM,15%
same,growth inhibition,[1]; at 33.0 µM,45%
same,growth inhibition,[1]; at 100.0 µM,72% (active)
same,growth inhibition,[2]; at 1.2 µM,12%
same,growth inhibition,[2]; at 3.7 µM,15%
same,growth inhibition,[2]; at 11.0 µM,23%
same,growth inhibition,[2]; at 33.0 µM,52%
same,growth inhibition,[2]; at 100.0 µM,75% (active)
same,growth inhibition,[3]; at 1.2 µM,-8%
same,growth inhibition,[3]; at 3.7 µM,-6%
same,growth inhibition,[3]; at 11.0 µM,-5%
same,growth inhibition,[3]; at 33.0 µM,9%
same,growth inhibition,[3]; at 100.0 µM,47%
same,growth inhibition,[4]; at 1.2 µM,4%
same,growth inhibition,[4]; at 3.7 µM,15%
same,growth inhibition,[4]; at 11.0 µM,28%
same,growth inhibition,[4]; at 33.0 µM,52%
same,growth inhibition,[4]; at 100.0 µM,75% (active)
same,growth inhibition,[5]; at 1.2 µM,-2%
same,growth inhibition,[5]; at 3.7 µM,1%
same,growth inhibition,[5]; [17],54%
same,growth inhibition,[5]; at 11.0 µM,15%
same,growth inhibition,[5]; at 33.0 µM,52%
same,growth inhibition,[5]; [18],61%
same,growth inhibition,[5]; at 50.0 µM,46.4%
same,growth inhibition,[5]; at 100.0 µM,71% (active)
same,growth inhibition,[6]; at 1.2 µM,-16%
same,growth inhibition,[6]; at 3.7 µM,-13%
same,growth inhibition,[6]; [17],50%
same,growth inhibition,[6]; at 11.0 µM,-3%
same,growth inhibition,[6]; at 33.0 µM,23%
same,growth inhibition,[6]; [18],70% (active)
same,growth inhibition,[6]; at 50.0 µM,45.3%
same,growth inhibition,[6]; at 100.0 µM,59%
same,growth inhibition,[7]; at 1.2 µM,-20%
same,growth inhibition,[7]; at 3.7 µM,-19%
same,growth inhibition,[7]; at 11.0 µM,8%
same,growth inhibition,[7]; at 33.0 µM,46%
same,growth inhibition,[7]; at 100.0 µM,70% (active)
same,growth inhibition,[8]; [17],-18%
same,growth inhibition,[8]; [18],65%
same,growth inhibition,[8]; at 50.0 µM,63.8%
same,growth inhibition,[9]; at 1.2 µM,35%
same,growth inhibition,[9]; at 3.7 µM,35%
same,growth inhibition,[9]; at 11.0 µM,32%
same,growth inhibition,[9]; at 33.0 µM,28%
same,growth inhibition,[9]; at 100.0 µM,67%
same,growth inhibition,[10]; [17],59%
same,growth inhibition,[10]; [18],57%
same,growth inhibition,[10]; at 50.0 µM,39.7%
same,growth inhibition,[11]; at 1.2 µM,4%
same,growth inhibition,[11]; at 3.7 µM,7%
same,growth inhibition,[11]; [17],31%
same,growth inhibition,[11]; at 11.0 µM,34%
same,growth inhibition,[11]; at 33.0 µM,54%
same,growth inhibition,[11]; [18],21%
same,growth inhibition,[11]; at 50.0 µM,62.6%
same,growth inhibition,[11]; at 100.0 µM,75% (active)
same,growth inhibition,[12]; at 1.2 µM,-9%
same,growth inhibition,[12]; at 3.7 µM,22%
same,growth inhibition,[12]; at 11.0 µM,-15%
same,growth inhibition,[12]; at 33.0 µM,22%
same,growth inhibition,[12]; at 100.0 µM,62%
same,growth inhibition,[14]; at 1.2 µM,-27%
same,growth inhibition,[14]; at 3.7 µM,-25%
same,growth inhibition,[14]; at 11.0 µM,1%
same,growth inhibition,[14]; at 33.0 µM,33%
same,growth inhibition,[14]; at 100.0 µM,61%
same,growth inhibition,[15]; [17],28%
same,growth inhibition,[15]; [18],56%
same,growth inhibition,[15]; at 50.0 µM,53.5%
same,growth inhibition,[16]; at 1.2 µM,-2%
same,growth inhibition,[16]; at 3.7 µM,-4%
same,growth inhibition,[16]; at 11.0 µM,7%
same,growth inhibition,[16]; at 33.0 µM,21%
same,growth inhibition,[16]; at 100.0 µM,61%
